Values without a mark were called inactive. For some of these results: Potency and affinity values are given separately. The source made the active and inactive calls. For most assays here, the call rests on the fitted dose curve.

For experiment [1] the following is noted: Ebola virus entry assay, green fluorescence channel.
For experiment [2] the following is noted: Ebola virus entry assay, blue channel fluorescence.
The conditions of experiment [3]: Ebola virus entry assay, green fluorescence channel. The source holds these as a separate data set.
For experiment [4] the following is noted: Ebola virus entry assay, ratio channel readout.
For experiment [5] the following is noted: Ebola virus entry assay, blue channel fluorescence. This is another data set of the same source.
Wherever efficacy is given: 0% is about no effect.

As to `CC(=O)OCC(CCn1cnc2cnc(N)nc21)COC(C)=O`, the efficacy in experiment [1] was 17.3%. Also, the call in experiment [2], in experiment [3], in experiment [4] and in experiment [5] was inactive.
`CN(C)CCc1c[nH]c2ccc(C[C@H]3COC(=O)N3)cc12`: in experiment [1], the efficacy was -13.2%. Moreover, the result in experiment [2], in experiment [3] and in experiment [4] was inactive.
As to `C1N2CN3CN1CN(C2)C3`, the efficacy in experiment [1] is 14.5%. The result in experiment [2], in experiment [3] and in experiment [4] was inactive.
Regarding `CC(C)(C)C(=O)OCOP(=O)(COCCn1cnc2c(N)ncnc21)OCOC(=O)C(C)(C)C`, the efficacy in experiment [1] is -17.9%. Further, the outcome in experiment [2], in experiment [3] and in experiment [4] was inactive.
As to `CC1=C(C(=O)O)N2C(=O)[C@@H](NC(=O)[C@H](N)c3ccccc3)[C@H]2SC1`, in experiment [1], the efficacy is 11.4%. In addition, the outcome in experiment [2], in experiment [3], in experiment [4] and in experiment [5] was inactive.
For `Cc1cn[nH]c1`, the efficacy in experiment [1] is -9.66%. Moreover, the call in experiment [2], in experiment [3] and in experiment [4] was inactive.
For `O=C(O)C1(C(=O)O)CCC1.[NH2-].[NH2-].[Pt+2]`, in experiment [1], the efficacy was -21.2%. In addition, the outcome in experiment [2], in experiment [3] and in experiment [4] was inactive.
In the case of `CC(C)(C(=O)O)c1ccc(C(O)CCCN2CCC(C(O)(c3ccccc3)c3ccccc3)CC2)cc1` (centres undefined), the efficacy in experiment [1] was -13%. Further, the result in experiment [2], in experiment [3] and in experiment [4] was inactive.
Regarding `O=C1C(=O)c2ccccc2C(O)=C1C1CCC(c2ccc(Cl)cc2)CC1` (centres undefined), the efficacy in experiment [1] was 18.6%. The outcome in experiment [2] and in experiment [3] was inactive.
Regarding `CCN1CCN(C(=O)N[C@@H](C(=O)N[C@@H]2C(=O)N3C(C(=O)O)=C(CSc4nnnn4C)CS[C@H]23)c2ccc(O)cc2)C(=O)C1=O`, the efficacy in experiment [1] is -23.3%. In addition, the result in experiment [2], in experiment [3], in experiment [4] and in experiment [5] was inactive.
For `NNCCc1ccccc1`, in experiment [1], the efficacy is -18.8%. The compound was called inactive in experiment [2], in experiment [3], in experiment [4] and in experiment [5].
For `O=C(O)P(=O)(O)O`, the efficacy in experiment [1] is -12.5%. The result in experiment [2], in experiment [3] and in experiment [4] was inactive.
For the compound `CC(C)NC[C@@H](O)COc1ccc(CC(N)=O)cc1`, the efficacy in experiment [1] is -16.3%. Further, the compound was classed as inactive in experiment [2], in experiment [3] and in experiment [4].
As for `c1cnc2cc3c(cc2n1)C1CNCC3C1`, the efficacy in experiment [1] is -29.9%. For the same compound, the compound was called inactive in experiment [2], in experiment [3], in experiment [4] and in experiment [5].
For the compound `NC(=O)OCC(COC(N)=O)c1ccccc1`, the efficacy in experiment [1] is -25.6%. For the same compound, the result in experiment [2], in experiment [3] and in experiment [4] was inactive.
`O=C(O)COCCN1CCN(C(c2ccccc2)c2ccc(Cl)cc2)CC1` (centres undefined): the efficacy in experiment [1] is -24.1%. The result in experiment [2], in experiment [3] and in experiment [4] was inactive.
Take `Nc1[nH]c(=O)ncc1F`: the efficacy in experiment [1] was 14.3%. The result in experiment [2], in experiment [3] and in experiment [4] was inactive.
On to `CCCC(CCC)C(=O)O`, for which the efficacy in experiment [1] was -11.7%. The outcome in experiment [2], in experiment [3] and in experiment [4] was inactive.
Take `CC(S)C(=O)NCC(=O)O` (centres undefined): the efficacy in experiment [1] was -25.6%. In addition, the compound was called inactive in experiment [2], in experiment [3] and in experiment [4].
In the case of `O=C(O)CCCc1ccccc1`, the efficacy in experiment [1] is -16.1%. Also, the outcome in experiment [2], in experiment [3] and in experiment [4] was inactive.
Consider `CCCNC(=O)NS(=O)(=O)c1ccc(Cl)cc1`, for which the efficacy in experiment [1] is -18.6%. In addition, the outcome in experiment [2], in experiment [3] and in experiment [4] was inactive.
In the case of `O=C(O)c1cn(C2CC2)c2cc(N3CCNCC3)c(F)cc2c1=O`, the efficacy in experiment [1] is -9.16%. Also, the outcome in experiment [2], in experiment [3] and in experiment [4] was inactive.
Turning to `COC(=O)[C@@H]1CC2=CC(=O)CC[C@]2(C)[C@@]23O[C@@H]2C[C@@]2(C)[C@@H](CC[C@@]24CCC(=O)O4)[C@H]13`, the efficacy in experiment [1] is -15.8%. The compound was called inactive in experiment [2], in experiment [3] and in experiment [4].
Turning to `NCCCC(O)(P(=O)(O)O)P(=O)(O)O`, in experiment [1], the efficacy was 11.2%. In experiment [2], the AC50 was 4.47 µM (active). The outcome in experiment [3] and in experiment [4] was inactive.
With `C[C@@H](O)[C@H]1C(=O)N2C(C(=O)O)=C(S[C@@H]3CN[C@H](C(=O)N(C)C)C3)[C@H](C)[C@H]12`, the efficacy in experiment [1] was 17.9%. Besides, the compound was called inactive in experiment [2], in experiment [3] and in experiment [4].
`CN(CCOc1ccc(CC2SC(=O)NC2=O)cc1)c1ccccn1` (centres undefined): in experiment [1], the efficacy was -12.2%. Further, the outcome in experiment [2], in experiment [3] and in experiment [4] was inactive.
In the case of `COc1ccccc1OCC(O)COC(N)=O` (centres undefined), the efficacy in experiment [1] is -13%. Further, the compound was classed as inactive in experiment [2], in experiment [3] and in experiment [4].
Consider `C[C@@H](c1ncncc1F)C(O)(Cn1cncn1)c1ccc(F)cc1F` (some centres undefined), for which, in experiment [1], the efficacy is -14.3%. For the same compound, the compound was called inactive in experiment [2], in experiment [3], in experiment [4] and in experiment [5].
As for `Cc1onc(-c2ccccc2Cl)c1C(=O)N[C@@H]1C(=O)N2[C@@H]1SC(C)(C)[C@@H]2C(=O)O`, the efficacy in experiment [1] is 13.5%. For the same compound, the result in experiment [2], in experiment [3], in experiment [4] and in experiment [5] was inactive.
Consider `O=C1CCc2ccc(OCCCCN3CCN(c4cccc(Cl)c4Cl)CC3)cc2N1`, for which, in experiment [1], the efficacy is -27%. Besides, the compound was called inactive in experiment [2], in experiment [3] and in experiment [4].
For `CCCCS(=O)(=O)N[C@@H](Cc1ccc(OCCCCC2CCNCC2)cc1)C(=O)O`, the efficacy in experiment [1] is 9.81%. Further, the call in experiment [2], in experiment [3] and in experiment [4] was inactive.
For the compound `CC1(C)S[C@@H]2[C@H](NC(=O)C(C(=O)O)c3ccccc3)C(=O)N2[C@H]1C(=O)O` (some centres undefined), in experiment [1], the efficacy was 26%. Further, the call in experiment [2], in experiment [3], in experiment [4] and in experiment [5] was inactive.
As for `CCCN(CCC)CCc1cccc2c1CC(=O)N2`, the efficacy in experiment [1] is 29.5%. Moreover, the compound was classed as inactive in experiment [2], in experiment [3] and in experiment [4].

The values above are taken from PubChem BioAssay (NCATS).
